Measurements published in PubChem BioAssay (Tox21).
Several values for one entry are separate records, joined by “and”; a condition that tells them apart may be missing. Equal entries are not always repeated. Results filed as inconclusive are left out. A call without a number means that no potency is given here. Activity calls are given as the source filed them. Unless noted, calls come from the whole dose curve; as a rule, active = well fitted curve in the direction sought with a large enough effect in the repeat runs; inconclusive = weak or mixed curves; inactive = no such curve, though single readings can be large; an effect the other way counts as inactive or inconclusive.

Test: qHTS assay for small molecule disruptors of the mitochondrial membrane potential - cell viability (AID 720634; calls by dose curve; note: nearly all actives have a fitted effect of over 20% in size; note: potency is the fitted concentration of half-maximal effect)
Details: HepG2 viability, ATP luminescence (CellTiter-Glo), 1 h; series mostly up to 83.2 µM
Outline: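 In this qHTS format, HepG2 cells plated overnight were pinned with compound, incubated 1 hr, and assayed for ATP luminescence with CellTiter-Glo after m-MPI dye addition.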

With `c1ccc2occc2c1` as the compound, how does the Potency read?
The Potency was “inactive”.

Which Potency does the source give for `CC[N+](CC)(CC)CCC(O)(c1ccccc1)C1CCCCC1` (configuration not stated) here?
Its Potency is “inactive”.

With `O=C1C2CC3CC1CC(O)(C3)C2` as the compound, how does the Potency read?
The Potency was “inactive”.

Which Potency does the source give for `CC[C@@]1([C@@H]2O[C@@H]([C@H]3O[C@@](O)(CO)[C@H](C)C[C@@H]3C)C[C@@H]2C)CC[C@H]([C@]2(C)CC[C@]3(C[C@H](O)[C@@H](C)[C@@H]([C@@H](C)[C@@H](OC)[C@H](C)C(=O)O)O3)O2)O1` (stereo in doubt) here?
The Potency was “inactive”.

For `CCC(C)(C)c1ccc(CC(C)CN2C[C@@H](C)O[C@@H](C)C2)cc1` (some centres not stated), which Potency is on record?
Its Potency is “inactive”.

Which Potency does the source give for `O=C1c2ccccc2-c2n[nH]c3cccc1c23` here?
The Potency was “inactive”.

Which Potency does the source give for `CCCCCCCCCCCCCCCCC(C(=O)O)C(O)(CC(=O)O)C(=O)O` (configuration not stated) here?
Its Potency is “inactive”.

For `CO/N=C(\C(=O)N[C@@H]1C(=O)N2C(C(=O)O)=C(C[N+]3(C)CCCC3)CS[C@H]12)c1csc(N)n1`, which Potency is on record?
Its Potency is “inactive”.

With `O=C1CCCCCCCCCCCCCC1` as the compound, how does the Potency read?
Its Potency is “inactive”.

For `C[C@@H]1C(=O)NC2=Nc3cccc(Cl)c3CN21`, which Potency is on record?
Its Potency is “inactive”.

For `C=C1C(CCl)(CCl)C2(Cl)C(Cl)C(Cl)C1(Cl)C2(Cl)Cl` (configuration not stated), which Potency is on record?
The Potency was “inactive”.

With `CCOc1ccc([N+](=O)[O-])cc1` as the compound, how does the Potency read?
Its Potency is 55.3 µM (active).

For `O=C(Nc1ccccc1)c1cc(Cl)ccc1O`, which Potency is on record?
Its Potency is 1.93 µM (active).

For `N[C@H](CO)C(=O)O`, which Potency is on record?
The Potency was “inactive”.

Which Potency does the source give for `CC(C)c1ccc2sc3ccccc3c(=O)c2c1` here?
Its Potency is 34.4 µM (active).

For `CC(=O)N[C@@H](C=O)[C@H](O)[C@H](O)[C@@H](O)CO`, which Potency is on record?
The Potency was “inactive”.

For `COc1c(Br)cc(Br)c(C)c1Br`, which Potency is on record?
Its Potency is “inactive”.

For `OCCCNc1ccccc1`, which Potency is on record?
The Potency was “inactive”.

Which Potency does the source give for `NCc1cccc(C2CCN(C(=O)c3ccc(C#Cc4ccccc4F)o3)CC2)c1` here?
The Potency was “inactive”.

Which Potency does the source give for `COc1cccc2c1[C@@H]1CN(CCCCn3c(=O)[nH]c4c(sc5ncc(-c6ccccc6)nc54)c3=O)C[C@@H]1CO2` here?
Its Potency is “inactive”.

Which Potency does the source give for `CN=C(N)NCCC[C@H](N)C(=O)O` here?
Its Potency is “inactive”.

For `CCSCC`, which Potency is on record?
The Potency was “inactive”.

Test: qHTS assay for small molecule disruptors of the mitochondrial membrane potential (AID 720635); note: potency is the fitted concentration of half-maximal effect
Details: HepG2 mitochondrial membrane potential, Mito-MPS dye ratio; series mostly up to 83.2 µM
Outline: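 HepG2 cells exposed to compound 1 hr at 37C, then Mito-MPS dye 30 min. Ratio read of aggregate (540/590 nm) versus monomer (490/535 nm) fluorescence.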

For `CC(C)Cc1ccc([C@H](C)C(=O)O)cc1`, which Potency is on record?
Its Potency is “inactive”.

For `O=C1C2CC3CC1CC(O)(C3)C2`, which Potency is on record?
The Potency was “inactive”.

With `Cc1c(N)nc([C@H](CC(N)=O)NC[C@H](N)C(N)=O)nc1C(=O)N[C@H](C(=O)N[C@H](C)[C@@H](O)[C@H](C)C(=O)N[C@H](C(=O)NCCc1nc(-c2nc(C(=O)NCCCCN=C(N)N)cs2)cs1)[C@@H](C)O)[C@@H](O[C@@H]1O[C@@H](CO)[C@@H](O)[C@H](O)[C@@H]1O[C@H]1O[C@H](CO)[C@@H](O)[C@H](OC(N)=O)[C@@H]1O)c1cnc[nH]1` as the compound, how does the Potency read?
The Potency was “inactive”.

With `CCC(C)(C)c1ccc(CC(C)CN2C[C@@H](C)O[C@@H](C)C2)cc1` (some centres not stated) as the compound, how does the Potency read?
Its Potency is 23.7 µM (active).

With `CC1(C)S[C@@H]2[C@H](NC(=O)[C@H](N)c3ccc(O)cc3)C(=O)N2[C@H]1C(=O)O` as the compound, how does the Potency read?
Its Potency is “inactive”.

Which Potency does the source give for `O=C1CCCCCCCCCCCCCC1` here?
Its Potency is 48.6 µM (active).

For `C=C1C(CCl)(CCl)C2(Cl)C(Cl)C(Cl)C1(Cl)C2(Cl)Cl` (configuration not stated), which Potency is on record?
The Potency was 3.76 µM (active) and 4.28 µM (active).

For `CCOc1ccc([N+](=O)[O-])cc1`, which Potency is on record?
The Potency was 3.91 µM (active).

Which Potency does the source give for `O=C(Nc1ccccc1)c1cc(Cl)ccc1O` here?
The Potency was 0.386 µM (active).

For `CC(C)c1ccc2sc3ccccc3c(=O)c2c1`, which Potency is on record?
Its Potency is 48.6 µM (active).

With `NCc1cccc(C2CCN(C(=O)c3ccc(C#Cc4ccccc4F)o3)CC2)c1` as the compound, how does the Potency read?
The Potency was “inactive”.

Which Potency does the source give for `CN[C@H](CC(C)C)C(=O)N[C@H]1C(=O)N[C@@H](CC(N)=O)C(=O)N[C@H]2C(=O)N[C@H]3C(=O)N[C@H](C(=O)N[C@@H](C(=O)O)c4cc(O)cc(O)c4-c4cc3ccc4O)[C@H](O)c3ccc(c(Cl)c3)Oc3cc2cc(c3O[C@@H]2O[C@H](CO)[C@@H](O)[C@H](O)[C@H]2O[C@H]2C[C@](C)(N)C(O)[C@H](C)O2)Oc2ccc(cc2Cl)[C@H]1O` (some centres not stated) here?
Its Potency is “inactive”.

Which Potency does the source give for `O=C(Cn1cnnn1)N[C@@H]1C(=O)N2C(C(=O)O)=C(CSc3nncs3)CS[C@H]12` here?
The Potency was “inactive”.

For `COc1cccc2c1[C@@H]1CN(CCCCn3c(=O)[nH]c4c(sc5ncc(-c6ccccc6)nc54)c3=O)C[C@@H]1CO2`, which Potency is on record?
The Potency was 13.3 µM (active).

With `Oc1ccc(Cl)cc1C1CCCC1` as the compound, how does the Potency read?
The Potency was 3.86 µM (active).

With `CN=C(N)NCCC[C@H](N)C(=O)O` as the compound, how does the Potency read?
Its Potency is “inactive”.

With `Cc1cc(F)ccc1-c1cc(N2CC[C@@H](O)[C@H]2CO)ncc1N(C)C(=O)C(C)(C)c1cc(C(F)(F)F)cc(C(F)(F)F)c1` as the compound, how does the Potency read?
The Potency was 21.4 µM (active).

Which Potency does the source give for `CC(CNC(=O)c1cccnc1)NC(=O)c1cccnc1` (configuration not stated) here?
The Potency was “inactive”.

Test: qHTS assay to test for compound auto fluorescence at 590 nm (red) in HepG2 cells (AID 720674)
Details: HepG2 autofluorescence, red 540/590 nm, 1 h; series mostly up to 46 µM
Outline: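 Seeding: 2,000 HepG2 cells/well, MEM/10% FBS, overnight 37 C. Dosing: compound vs DMSO. Incubation: 1 hr, 37 C, 5% CO2. Read: fluorescence 540 ex/590 em, Rose Bengal sodium as red reference.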

Which outcome does the source give for `CN1CC[C@H](c2c(O)cc(O)c3c(=O)cc(-c4ccccc4Cl)oc23)[C@H](O)C1` here?
The outcome was “inactive”.

With `c1ccc2occc2c1` as the compound, how does the outcome read?
Its outcome is “inactive”.

With `CC(C)Cc1ccc([C@H](C)C(=O)O)cc1` as the compound, how does the outcome read?
The outcome was “inactive”.

Which outcome does the source give for `CC[N+](CC)(CC)CCC(O)(c1ccccc1)C1CCCCC1` (configuration not stated) here?
Its outcome is “inactive”.

For `O=C1C2CC3CC1CC(O)(C3)C2`, which outcome is on record?
Its outcome is “inactive”.

For `Cc1c(N)nc([C@H](CC(N)=O)NC[C@H](N)C(N)=O)nc1C(=O)N[C@H](C(=O)N[C@H](C)[C@@H](O)[C@H](C)C(=O)N[C@H](C(=O)NCCc1nc(-c2nc(C(=O)NCCCCN=C(N)N)cs2)cs1)[C@@H](C)O)[C@@H](O[C@@H]1O[C@@H](CO)[C@@H](O)[C@H](O)[C@@H]1O[C@H]1O[C@H](CO)[C@@H](O)[C@H](OC(N)=O)[C@@H]1O)c1cnc[nH]1`, which outcome is on record?
The outcome was “inactive”.

Which outcome does the source give for `CC[C@@]1([C@@H]2O[C@@H]([C@H]3O[C@@](O)(CO)[C@H](C)C[C@@H]3C)C[C@@H]2C)CC[C@H]([C@]2(C)CC[C@]3(C[C@H](O)[C@@H](C)[C@@H]([C@@H](C)[C@@H](OC)[C@H](C)C(=O)O)O3)O2)O1` (stereo in doubt) here?
Its outcome is “inactive”.

For `CCC(C)(C)c1ccc(CC(C)CN2C[C@@H](C)O[C@@H](C)C2)cc1` (some centres not stated), which outcome is on record?
The outcome was “inactive”.

For `O=C1c2ccccc2-c2n[nH]c3cccc1c23`, which outcome is on record?
Its outcome is “inactive”.

Which outcome does the source give for `CCCCCCCCCCCCCCCCC(C(=O)O)C(O)(CC(=O)O)C(=O)O` (configuration not stated) here?
Its outcome is “inactive”.

Which outcome does the source give for `CO/N=C(\C(=O)N[C@@H]1C(=O)N2C(C(=O)O)=C(C[N+]3(C)CCCC3)CS[C@H]12)c1csc(N)n1` here?
Its outcome is “inactive”.

For `CC1(C)S[C@@H]2[C@H](NC(=O)[C@H](N)c3ccc(O)cc3)C(=O)N2[C@H]1C(=O)O`, which outcome is on record?
Its outcome is “inactive”.

Which outcome does the source give for `CC(C)(C)c1ccc2c(S(=O)(=O)O)c(C(C)(C)C)ccc2c1` here?
Its outcome is “inactive”.

For `O=C1CCCCCCCCCCCCCC1`, which outcome is on record?
Its outcome is “inactive”.

With `C[C@@H]1C(=O)NC2=Nc3cccc(Cl)c3CN21` as the compound, how does the outcome read?
Its outcome is “inactive”.

With `C=C1C(CCl)(CCl)C2(Cl)C(Cl)C(Cl)C1(Cl)C2(Cl)Cl` (configuration not stated) as the compound, how does the outcome read?
The outcome was “inactive”.

For `CN(C[C@@H](CC[N+]12CCC(C3CCCCC3)(CC1)CC2)c1ccc(Cl)c(Cl)c1)C(=O)c1cc(C(F)(F)F)cc(C(F)(F)F)c1`, which outcome is on record?
The outcome was “inactive”.

Which outcome does the source give for `CCOc1ccc([N+](=O)[O-])cc1` here?
Its outcome is “inactive”.

For `Cc1cc(CC(C)CC(C)(C)C)n(O)c(=O)c1` (configuration not stated) (tested in a mixture with another compound), which outcome is on record?
The outcome was “inactive”.

Which outcome does the source give for `O=C(Nc1ccccc1)c1cc(Cl)ccc1O` here?
Its outcome is “inactive”.

With `N[C@H](CO)C(=O)O` as the compound, how does the outcome read?
Its outcome is “inactive”.

With `CC[C@@H](C)[C@H](N)C(=O)O` as the compound, how does the outcome read?
Its outcome is “inactive”.

For `CC(C)c1ccc2sc3ccccc3c(=O)c2c1`, which outcome is on record?
Its outcome is “inactive”.

For `CC(=O)N[C@@H](C=O)[C@H](O)[C@H](O)[C@@H](O)CO`, which outcome is on record?
Its outcome is “inactive”.

With `COc1c(Br)cc(Br)c(C)c1Br` as the compound, how does the outcome read?
Its outcome is “inactive”.

For `OCCCNc1ccccc1`, which outcome is on record?
Its outcome is “inactive”.

With `Cc1ccc2nc(-c3ccc(N)cc3)sc2c1S(=O)(=O)O` as the compound, how does the outcome read?
Its outcome is “inactive”.

For `NCc1cccc(C2CCN(C(=O)c3ccc(C#Cc4ccccc4F)o3)CC2)c1`, which outcome is on record?
The outcome was “inactive”.

Which outcome does the source give for `CN[C@H](CC(C)C)C(=O)N[C@H]1C(=O)N[C@@H](CC(N)=O)C(=O)N[C@H]2C(=O)N[C@H]3C(=O)N[C@H](C(=O)N[C@@H](C(=O)O)c4cc(O)cc(O)c4-c4cc3ccc4O)[C@H](O)c3ccc(c(Cl)c3)Oc3cc2cc(c3O[C@@H]2O[C@H](CO)[C@@H](O)[C@H](O)[C@H]2O[C@H]2C[C@](C)(N)C(O)[C@H](C)O2)Oc2ccc(cc2Cl)[C@H]1O` (some centres not stated) here?
The outcome was “inactive”.

Which outcome does the source give for `O=C(Cn1cnnn1)N[C@@H]1C(=O)N2C(C(=O)O)=C(CSc3nncs3)CS[C@H]12` here?
Its outcome is “inactive”.

Which outcome does the source give for `COc1cccc2c1[C@@H]1CN(CCCCn3c(=O)[nH]c4c(sc5ncc(-c6ccccc6)nc54)c3=O)C[C@@H]1CO2` here?
Its outcome is “inactive”.

For `Oc1ccc(Cl)cc1C1CCCC1`, which outcome is on record?
Its outcome is “inactive”.

With `CN=C(N)NCCC[C@H](N)C(=O)O` as the compound, how does the outcome read?
Its outcome is “inactive”.

Which outcome does the source give for `CCSCC` here?
Its outcome is “inactive”.

For `c1ccc2cc3c4ccccc4c4ccccc4c3cc2c1`, which outcome is on record?
The outcome was “inactive”.

With `Cc1cc(F)ccc1-c1cc(N2CC[C@@H](O)[C@H]2CO)ncc1N(C)C(=O)C(C)(C)c1cc(C(F)(F)F)cc(C(F)(F)F)c1` as the compound, how does the outcome read?
Its outcome is “inactive”.

Which outcome does the source give for `CC(CNC(=O)c1cccnc1)NC(=O)c1cccnc1` (configuration not stated) here?
The outcome was “inactive”.
